Bioassay records (PubChem)
In the library only some 4.1% were active in any assay of this set; here they are far more common.
GRIN3A LBD mod – NR3A (human) ligand-binding domain modulation; NR3A LBD differential scanning fluorimetry, Tm shift; 0% = protein alone, 100% = glycine-bound protein; Tm shift relative to glycine control, % at 25 µM; actives 2.5% (n = 340,000); AID 1259313;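 active = melting temperature shift of at least 10% of the positive control shift, at one fixed dose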
MPTP inh – inhibitors of mitochondrial permeability transition pore; isolated mouse mitochondria, Ca2+ swelling absorbance, 30 min; inhibition, % at 10 µM; actives 1.4% (n = 360,000);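 active = inhibition of 50% or more, scaled per plate between neutral and stimulator controls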;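 also: 0% = DMSO wells given calcium and 100% = 1 mM EGTA wells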
p-CIP stab down – compounds decreasing mouse p/CIP protein stability; Q05BA5; F442A p/CIP-EGFP cells, EGFP fluorescence, 16 h; decrease of EGFP signal, % at 10 µM; actives 0.01% (n = 290,000); AID 1984;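 active = EGFP signal decrease of at least 30% at 10 µM or well 3 SD below plate mean, unless failing retest; inactive = the rest, including hits failing retest or dose response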
FAS-TE inh – FAS thioesterase (human) inhibition | P49327 | recombinant FAS-TE, OMFH fluorogenic substrate, fluorescence endpoint | inhibition, % at 15 µM | actives 0.67% (n = 360,000);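 active = compounds whose normalised, plate-corrected inhibition of enzyme fluorescence in the single-dose primary screen is 50% or more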;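 also: 0% = DMSO with enzyme and 100% = substrate without enzyme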
MIN6 prolif – inducers of beta-cell replication in MIN6 cells; proliferation, % at 10 µM; actives 0.29% (n = 330,000); MIN6 cells proliferation, ATPlite luminescence, 48 h; cells starved in 0.2% serum; 100% = growth in 10% serum;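 active = compounds whose signal lies at least 3.5 SD above the mean of all wells on their plate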;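 also: 0% = DMSO-treated cells in low-serum medium and 100% = 10% serum control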
* = called active by the depositor; / = no result given; ! = not active in a repeat.

SMILES	GRIN3A LBD mod	MPTP inh	p-CIP stab down	FAS-TE inh	MIN6 prolif
CC(C)[C@@H](C(=O)NC1CCN(Cc2ccccc2)CC1)N1C(=O)N2CCc3c([nH]c4ccccc34)[C@@]2(C)C1=O	37*	-2	1	10	-6
CCN(CC)S(=O)(=O)c1cccc(NC(=O)CC2CCCC2)c1	-2	1	-6	2	0
Cc1ccc(-c2nc(C=Nc3ccc(O)cc3)c(O)o2)cc1	11*	0	12	-8	/
O=C(O)c1ccc(N/N=C/C=C/c2ccccc2[N+](=O)[O-])cc1	2	1	-7	-4	0
CCCCn1cc([N+](=O)[O-])nc1C	0	1	-8	-6	3
CN(C)c1ccc(/C=C/c2nc3ccccc3s2)cc1	11*	1	-20	15	-5
CCCCNC(=O)C1(C)CCCCN1CC(=O)c1ccc(OC)cc1 (stereo unspecified)	/	0	/	-4	/
Cc1cnc(CNC(=O)c2ccc3sc([C@H]4C[C@H](O)[C@@H](CO)O4)nc3c2)cn1	/	0	/	-10	/
CCOC(=O)CSc1ncc(-c2ccccc2)cn1	-2	1	11	2	-4
Cc1ccc(O)c(NC(=O)c2cc(-c3cccs3)on2)c1	0	-1	-5	-3	-1
N/C(=N\OC(=O)c1cccc2ccccc12)c1ccc(Br)cc1	26*	6	10	10	-6
C[C@H]1CNC(=O)c2c(C(=O)N3CCN(C(=O)OC(C)(C)C)CC3)ncn21	/	0	/	-6	/
COC(=O)C[C@H]1c2ccc(C(F)(F)F)cc2S(=O)(=O)N1Cc1ccccc1	13*	1	/	4	2
CCc1nc2c(OCCC3CCCCC3)cccn2c1N(C=O)Cc1ccc(OC)cc1	/	0	/	27	/
CCN(CC)CCNC(=O)c1ccc(Cl)c(S(=O)(=O)Nc2ccc(Cl)cc2)c1	21*!	-1	8	-7	0
CC1Nc2ncnc(N3CCc4ccccc4C3)c2N(Cc2ccccc2)C1=O (stereo unspecified)	/	1	/	7	/
COc1ccc(S(=O)(=O)Nc2cccc3c2O[C@H](CN(C)C(=O)NC(C)C)[C@@H](C)CN([C@H](C)CO)C3=O)cc1	16*	-1	/	-12	-2
CCOC(=O)[C@@H]1[C@H]2COc3ccccc3[C@H]2N2C(=O)N(c3cccc(Cl)c3)C(=O)[C@]12C	17*	1	/	25	1
COc1cc(/C=N/NC(=O)COc2cccc(F)c2)ccc1OS(=O)(=O)c1ccc(C)cc1	6	28	3	27	-5
c1ccc2c(-c3csc(-c4ccncc4)n3)c[nH]c2c1	27*	4	-60	8	-4
CNC(=O)c1c(NC(=O)C2=COCCO2)sc(C)c1C	0	-1	/	-6	-1
CCOC(=O)c1nn(-c2ccccc2C)c2nc(Nc3ccccc3)cc(=O)n12	13*	-1	-4	-5	-3
COCCCn1cc(CN2CC(N3CCN(C4CCN(C)CC4)CC3)CS2(=O)=O)nn1 (stereo unspecified)	/	-1	/	-13	/
CC(C)C(=O)Nc1ccc(C(=O)NN2C(=O)c3ccccc3C2=O)cc1	13*	-2	4	-14	0
COc1ccc(/C=N/NC(=O)c2ccc(OC)c(OC)c2)cc1COc1c(F)c(F)c(F)c(F)c1F	12*	-2	-10	10	-3
SMILES	GRIN3A LBD mod	MPTP inh	p-CIP stab down	FAS-TE inh	MIN6 prolif
COc1ccc(/C=C/c2cc(O)cc(O[C@@H]3O[C@H](CO)[C@@H](O)[C@H](O)[C@H]3O)c2)cc1O	/	-1	/	-5	/
O=C(NC(=S)Nc1nc(-c2ccc([N+](=O)[O-])cc2)cs1)c1ccco1	20*	2	2	5	-2
O=S(=O)(/N=C(/c1ccccc1)N1CCCCCC1)c1ccccc1	0	1	6	3	0
CC(C)Oc1ccc(/C=N/NC(=O)c2nnn(-c3nonc3N)c2CN(C)c2ccccc2)cc1	11*	-2	-30	24	-6
O=C(Nc1ccc(-c2nc3ccccc3[nH]2)cc1)c1c(F)c(F)c(F)c(F)c1F	16*	0	-1	1	-2
O=C(Nc1cc(-c2ccccc2)[nH]n1)c1ccccc1F	24*	1	-1	-2	-2
CCOC(=O)COc1ccc(S(=O)(=O)Nc2ccc3c(c2)OCO3)cc1	14*	-2	-6	2	-2
CCN1/C(=C/c2ccc3cc(C)ccc3[n+]2C)Sc2ccc3sccc3c21	-3	34	-129	-11	/
COc1cccc(CNc2nc3cc(-c4ccc(OC)cc4C)sc3c(=O)n2C)c1	/	-1	/	18	/
O=C(COCc1ccccc1)N[C@@H]1c2ccccc2CC[C@@H]1OCc1ccccc1	17*	-2	/	19	/
NC(c1csc(Nc2cc(Oc3ccccc3)ncn2)n1)c1ccccc1Cl (stereo unspecified)	/	4	/	-9	/
COc1ccc(CCC(=O)NCCCNC(=O)CCc2ccc(OC)cc2)cc1	-1	-1	-2	-10	0
CCN(CC)C(=O)C1=C(C)N(Cc2ccc(OC)cc2)C(=O)C(CC(=O)NCC2CCCCC2)C1 (stereo unspecified)	/	1	/	-4	/
O=C(COc1ccc(F)cc1Cl)Nc1ccccc1C(=O)N1CCCCC1	-1	0	/	5	2
COc1cc(-c2noc(C)c2C#CC2(N)CCCCC2)cc(OC)c1OC	-2	1	-2	-5	-3
CC(=O)c1c(C)[nH]c(C(=O)OCC(=O)c2ccc(Br)cc2)c1C	/	0	/	14	/
OC1CNc2c(ccc3ccccc23)C1 (stereo unspecified)	1	0	/	-6	/
COC(=O)c1sc(NC(=O)/C=C/c2ccc(C)cc2)nc1C	23*	3	-15	-3	-1
O=C(O)CN1C(=O)/C(=C\c2ccccc2OCc2ccc(Cl)cc2Cl)SC1=S	9	6	-11	39	-4
COc1ccc2nc(N/C(N)=N/C(=S)Nc3ccccc3)nc(C)c2c1	19*	-2	-4	16	-6
O=C(c1ccccc1)c1ccc(O)c(O)c1O	2	2	/	-1	/
O=C(NNC(=O)c1ccccc1C(=O)O)c1ccc(O)cc1	2	0	-6	-4	-3
COc1ccc(OCCn2nnc(-c3ccc(Cl)cc3)n2)cc1	15*	-1	-11	10	-2
CC1=NNC(=O)C1CC(=O)N/N=C/C(C)=C/c1ccccc1 (stereo unspecified)	-2	1	-23	-8	-3
COc1ccc(-c2csc(NC(=S)NC(=O)c3cccs3)n2)cc1OC	10*	4	-11	12	0
CCN(CC(=O)NC1CCCC1)S(=O)(=O)c1ccc(Br)cc1	11*	0	5	0	2
COc1cc(CCNC(=O)c2cnn3ccccc23)cc(OC)c1OC	22*	-1	-3	-5	-4
CSc1ccc(NC(=O)CSc2nc3[nH]c(=O)cc(O)c3s2)cc1	14*	3	/	6	0
O=C(Nc1ccncc1)Nc1cccc(F)c1	14*	13	-4	-5	-3
